The source made the active and inactive calls.
Experiments:
[1] = system: Plasmodium falciparum Sir2 (PF13_0152, Sir2A); test: Plasmodium falciparum Sir2A binding compounds – biochemical, small-molecule microarray, 635 nm fluorescence, primary screen (AID 1098); details: fluorescence 635 nm, higher = more signal;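 also: score merges spot fluorescence intensity with its signal-to-noise ratio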
[2] = probe aDKK1 binding to arrayed compounds – biochemical, biotinylated probe, 635/667 nm fluorescence, primary screen (AID 1099); details: small-molecule microarray, higher = more signal;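 also: score merges 667nm spot fluorescence with signal to noise across triplicate slides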
[3] = probe aCHRDL2 binding to arrayed compounds – biochemical, biotinylated probe, 635/667 nm fluorescence, primary screen (AID 1100); details: small-molecule microarray, higher = more signal
[4] = change in splice reporter luminescence, either direction, cell-based, HEK293, spliceosome inhibition project, primary screen (AID 1101); details: HEK293 splicing luciferase reporter, 24 h, higher = more signal, called active from +8 up or from −8 down;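 also: HEK293 cells carrying a splicing-competent luciferase reporter gene; test concentration not given here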
[5] = molecular target: Fibroblast growth factor 10 (Homo sapiens) (UniProt O15520); test: compounds binding fibroblast growth factor 10 – biochemical, small-molecule microarray, 635 nm fluorescence, primary screen (AID 1102); details: FGF10 binding, fluorescence 635 nm, higher = more signal
[6] = system: glycogen synthase kinase-3 (GSK3A per assay name; protocol says GSK3B); test: compounds binding glycogen synthase kinase-3 – biochemical, small-molecule microarray, 635 nm fluorescence, GSK3A, primary screen (AID 1103); details: fluorescence 635 nm, higher = more signal; also: the record names both GSK3A and GSK3B
[7] = molecular target: Epidermal growth factor receptor (Homo sapiens) (UniProt P00533); test: compounds binding epidermal growth factor receptor – biochemical, small-molecule microarray, 635 nm fluorescence, primary screen (AID 1104); details: EGFR binding, higher = more signal;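 also: score merges 667 nm emission intensity with spot signal to noise over triplicate slides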
[8] = molecular target: Follistatin-related protein 3 (Homo sapiens) (UniProt O95633); test: compounds binding follistatin-related protein 3 – biochemical, small-molecule microarray, 635 nm fluorescence, primary screen (AID 1105); details: FSTL3 binding, higher = more signal;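 also: score merges emission near 667 nm and signal to noise per printed spot across three slides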
[9] = molecular target: Dickkopf-related protein 1 (Homo sapiens) (UniProt O94907); test: small molecules binding DKK1 protein – biochemical, small-molecule microarray, 635 nm fluorescence scan, primary screen (AID 1106); details: higher = more signal;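 also: score merges emission near 667 nm with signal to noise over three replicate slides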
[10] = system: Inhibin beta A chain (activin A); test: small molecules binding activin A – biochemical, small-molecule microarray, 635 nm fluorescence scan, primary screen (AID 1107); details: INHBA, higher = more signal;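 also: mouse activin A protein probed at 4.33 µg/mL on printed slides; score merges bound-protein fluorescence near 667 nm with spot signal-to-noise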
[11] = system: Human papillomavirus type 1a protein E7 (residues 44-93); test: small molecules binding HPV E7 44-93 – biochemical, small-molecule microarray, residues 44-93, 635 nm fluorescence, primary screen (AID 1108); details: fluorescence 635 nm, higher = more signal;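 also: E7 fragment applied at 1 µg/mL in TBST for 1 h at 4 C; score combines spot fluorescence with its signal to noise ratio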
[12] = hepatitis C replication reporter changes, two-sided – Huh7 cells, luciferase reporter, HCV replication inhibitor project, primary screen (AID 1109); details: Huh7 HCV replicon luciferase reporter, 48 h; higher = more signal;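 also: huh7 hepatoma cells harbouring a luciferase neomycin HCV replicon reporter; luciferase luminescence as measure of HCV replicon replication; test concentration not given here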
[13] = molecular target: Left-right determination factor 2 (Homo sapiens) (UniProt O00292); test: small molecules binding LEFTY2 protein – biochemical, small-molecule microarray, 635 nm fluorescence scan, primary screen (AID 1110); details: higher = more signal
[14] = molecular target: Calmodulin-1 (Homo sapiens) (UniProt P0DP23); test: small molecules binding calmodulin-1 with EGTA – biochemical, small-molecule microarray, Cy5-labelled CALM1, profiling panel (AID 1111); details: Cy5-CALM1 binding fluorescence, higher = more signal;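 also: labelled calmodulin applied in Tris saline Tween buffer holding calcium plus EGTA and DTT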
[15] = molecular target: Calmodulin-1 (Homo sapiens) (UniProt P0DP23); test: small molecules binding Ca-loaded calmodulin-1 – biochemical, small-molecule microarray, Cy5-labelled CALM1, plus calcium, artefact control for SMM control-protein annotation, profiling panel (AID 1112); details: Cy5-CALM1 binding fluorescence, higher = more signal;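 also: score merges spot fluorescence with signal to noise from triplicate slides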
[16] = probe aWnt5a binding to arrayed compounds – biochemical, biotinylated probe, 635/667 nm fluorescence, primary screen (AID 1113); details: small-molecule microarray, higher = more signal;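 also: score merges 667 nm fluorescence intensity with signal-to-noise per printed feature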
[17] = probe aShh binding to arrayed compounds – biochemical, biotinylated probe, 635/667 nm fluorescence, primary screen (AID 1114); details: small-molecule microarray, higher = more signal;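 also: probe is biotin-labelled aShh protein from a stem cell growth factor screen; measures binding of labelled protein to compounds printed on the slide; score merges feature fluorescence at 667 nm with signal-to-noise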
[18] = probe aNog binding to arrayed compounds – biochemical, biotinylated probe, 635/667 nm fluorescence, primary screen (AID 1115); details: small-molecule microarray, higher = more signal;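 also: probe is biotinylated aNog protein used at 0.15 µg/mL for 1 h at 4 C; z-score combines 667 nm fluorescence of each spot with its signal to noise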
[19] = molecular target: Torsin-1A-interacting protein 1 (Homo sapiens) (UniProt Q5JTV8); test: compound microarray binding of lysate hLAP1 – cell lysate, small-molecule microarray, COS7 lysate, 635/667 nm fluorescence, primary screen (AID 1116); details: 635 nm fluorescence, higher = more signal
[20] = molecular target: Alpha-bungarotoxin (Bungarus multicinctus) (UniProt P60615); test: compounds binding labelled alpha-BTX control protein – biochemical, small-molecule microarray, Alexa647 label, 635/667 nm fluorescence, artefact control for SMM control protein annotation, profiling panel (AID 1117); details: alpha-BTX-A647 binding fluorescence, higher = more signal
Alpha-bungarotoxin (Bungarus multicinctus), sequence (P60615 whole entry, looked up): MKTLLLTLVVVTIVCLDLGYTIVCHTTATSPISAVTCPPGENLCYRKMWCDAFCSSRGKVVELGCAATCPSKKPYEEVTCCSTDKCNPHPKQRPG

Torsin-1A-interacting protein 1 (Homo sapiens), sequence (Q5JTV8 whole entry, looked up): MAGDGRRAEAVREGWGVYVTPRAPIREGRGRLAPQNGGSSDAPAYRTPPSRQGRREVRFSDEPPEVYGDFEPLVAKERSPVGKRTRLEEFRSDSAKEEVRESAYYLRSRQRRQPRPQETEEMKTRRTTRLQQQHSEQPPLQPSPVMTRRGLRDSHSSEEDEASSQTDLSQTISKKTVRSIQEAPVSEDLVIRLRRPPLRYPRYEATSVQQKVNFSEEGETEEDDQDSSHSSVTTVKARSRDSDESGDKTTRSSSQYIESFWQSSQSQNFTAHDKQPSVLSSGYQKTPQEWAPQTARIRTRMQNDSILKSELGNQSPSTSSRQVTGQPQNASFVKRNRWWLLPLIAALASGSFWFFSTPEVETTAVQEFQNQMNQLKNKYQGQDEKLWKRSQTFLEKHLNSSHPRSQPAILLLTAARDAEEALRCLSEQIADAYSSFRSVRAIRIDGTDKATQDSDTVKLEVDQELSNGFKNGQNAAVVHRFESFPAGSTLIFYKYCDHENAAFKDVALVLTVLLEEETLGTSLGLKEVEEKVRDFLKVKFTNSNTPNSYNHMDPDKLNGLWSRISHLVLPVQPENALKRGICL
Follistatin-related protein 3 (Homo sapiens), sequence (O95633 whole entry, looked up): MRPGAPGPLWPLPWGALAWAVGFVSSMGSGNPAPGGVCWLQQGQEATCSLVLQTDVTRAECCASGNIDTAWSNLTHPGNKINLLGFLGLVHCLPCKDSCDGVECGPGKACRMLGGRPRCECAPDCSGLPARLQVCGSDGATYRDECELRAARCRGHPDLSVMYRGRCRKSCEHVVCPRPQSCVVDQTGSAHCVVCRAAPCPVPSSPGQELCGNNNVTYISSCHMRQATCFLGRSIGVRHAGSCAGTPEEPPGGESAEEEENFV
Epidermal growth factor receptor (Homo sapiens), sequence (P00533 whole entry, looked up): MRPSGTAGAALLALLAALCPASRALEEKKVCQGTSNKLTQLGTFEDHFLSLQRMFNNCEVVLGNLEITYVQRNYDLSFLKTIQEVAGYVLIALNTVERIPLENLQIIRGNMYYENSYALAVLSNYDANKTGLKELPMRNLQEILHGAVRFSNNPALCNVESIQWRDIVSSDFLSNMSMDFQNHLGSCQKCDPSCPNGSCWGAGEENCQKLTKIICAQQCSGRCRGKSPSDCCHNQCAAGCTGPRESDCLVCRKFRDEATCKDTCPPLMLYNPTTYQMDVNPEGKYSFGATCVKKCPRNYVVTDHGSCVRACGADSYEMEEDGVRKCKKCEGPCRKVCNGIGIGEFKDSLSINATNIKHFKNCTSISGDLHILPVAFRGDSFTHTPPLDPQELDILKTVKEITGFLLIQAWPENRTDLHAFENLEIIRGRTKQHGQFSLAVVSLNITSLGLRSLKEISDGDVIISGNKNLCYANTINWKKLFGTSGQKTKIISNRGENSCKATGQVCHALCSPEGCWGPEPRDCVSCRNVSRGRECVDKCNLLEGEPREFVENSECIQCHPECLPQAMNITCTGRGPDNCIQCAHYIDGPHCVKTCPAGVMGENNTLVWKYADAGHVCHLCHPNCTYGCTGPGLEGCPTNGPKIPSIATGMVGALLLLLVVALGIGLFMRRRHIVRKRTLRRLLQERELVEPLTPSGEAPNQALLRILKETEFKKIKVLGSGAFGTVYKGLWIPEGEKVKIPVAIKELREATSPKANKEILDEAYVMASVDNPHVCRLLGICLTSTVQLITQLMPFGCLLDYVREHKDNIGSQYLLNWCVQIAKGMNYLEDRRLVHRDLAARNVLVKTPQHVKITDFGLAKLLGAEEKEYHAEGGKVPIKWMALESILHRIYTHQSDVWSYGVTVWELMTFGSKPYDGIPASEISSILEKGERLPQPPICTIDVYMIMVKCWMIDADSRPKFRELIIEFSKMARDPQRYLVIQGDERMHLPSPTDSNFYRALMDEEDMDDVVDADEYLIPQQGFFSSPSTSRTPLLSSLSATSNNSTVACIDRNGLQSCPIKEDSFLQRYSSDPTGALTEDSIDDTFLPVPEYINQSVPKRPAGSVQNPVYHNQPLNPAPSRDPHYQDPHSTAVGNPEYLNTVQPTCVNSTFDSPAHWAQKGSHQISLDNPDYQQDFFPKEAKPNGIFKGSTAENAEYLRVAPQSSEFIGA
Dickkopf-related protein 1 (Homo sapiens), sequence (O94907 whole entry, looked up): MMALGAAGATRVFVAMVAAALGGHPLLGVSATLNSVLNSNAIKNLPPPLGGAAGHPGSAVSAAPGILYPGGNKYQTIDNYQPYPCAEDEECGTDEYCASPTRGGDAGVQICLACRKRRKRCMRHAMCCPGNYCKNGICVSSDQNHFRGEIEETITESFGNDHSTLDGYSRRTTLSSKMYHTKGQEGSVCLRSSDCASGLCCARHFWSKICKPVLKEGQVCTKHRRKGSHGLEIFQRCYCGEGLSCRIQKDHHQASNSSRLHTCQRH
Left-right determination factor 2 (Homo sapiens), sequence (O00292 whole entry, looked up): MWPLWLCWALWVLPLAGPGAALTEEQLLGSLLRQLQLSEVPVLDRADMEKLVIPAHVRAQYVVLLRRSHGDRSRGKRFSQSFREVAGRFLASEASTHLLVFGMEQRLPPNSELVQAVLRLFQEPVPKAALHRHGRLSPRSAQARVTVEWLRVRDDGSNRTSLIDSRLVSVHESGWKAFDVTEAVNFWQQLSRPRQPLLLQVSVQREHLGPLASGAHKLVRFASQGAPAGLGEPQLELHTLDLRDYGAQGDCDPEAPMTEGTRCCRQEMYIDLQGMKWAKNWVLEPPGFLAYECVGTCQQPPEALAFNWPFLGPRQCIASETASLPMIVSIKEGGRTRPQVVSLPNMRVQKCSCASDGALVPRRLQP
Fibroblast growth factor 10 (Homo sapiens), sequence (O15520 whole entry, looked up): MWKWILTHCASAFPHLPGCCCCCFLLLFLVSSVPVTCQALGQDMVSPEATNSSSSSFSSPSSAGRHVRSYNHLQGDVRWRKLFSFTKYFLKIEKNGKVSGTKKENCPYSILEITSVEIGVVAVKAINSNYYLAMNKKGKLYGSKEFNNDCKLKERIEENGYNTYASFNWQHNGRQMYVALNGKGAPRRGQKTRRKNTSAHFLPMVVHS

| Compound | composite z-score [1] | composite z-score [2] | composite z-score [3] | z-score [4] | composite z-score [5] | composite z-score [6] | composite z-score [7] | composite z-score [8] | composite z-score [9] | composite z-score [10] | composite z-score [11] | z-score [12] | composite z-score [13] | composite z-score [14] | composite z-score [15] | composite z-score [16] | composite z-score [17] | composite z-score [18] | composite z-score [19] | composite z-score [20] |
| --- | --- | --- | --- | --- | --- | --- | --- | --- | --- | --- | --- | --- | --- | --- | --- | --- | --- | --- | --- | --- |
| COc1cc2c(cc1OC)CN(C(=O)[C@@H]1[C@H]3C(=O)O[C@H](c4ccccc4)[C@H](c4ccccc4)N3[C@H](c3ccc(O)cc3)[C@@]13C(=O)Nc1ccc(C#CC4(O)CCCCCC4)cc13)CC2 | 1.41 | -0.767 | -0.692 | 0.263 (inactive) | 1.28 | 1.29 | 0.458 | 0.498 | 0.474 | -0.439 | 1.21 | -1.1 | 1.39 | 0.965 | -0.0394 | -0.195 | -0.0005 | 2.1 | 0.344 | 1.66 |
| CC(C)N1C(=O)c2ccccc2[C@](C)(C(=O)NCc2ccccc2)[C@@H]1c1ccc(CO)cc1 | 0.758 | 0.234 | 0.849 | 0.0799 (inactive) | -0.44 | -0.329 | -0.587 | -0.615 | -1.16 | 0.288 | -0.375 | 0.0554 | -1 | -0.742 | -0.514 | -0.0735 | -0.19 | -0.141 | 1.13 | -0.491 |
| O=C1NC(=O)C2C1C=CC(C(O)c1ccccc1)N2Nc1ccc(Cl)cc1Cl (stereo not given) | 1.62 | 0.394 | 0.914 | -1.36 (inactive) | 1.14 | 1.27 | 0.531 | 1.27 | -0.0035 | 0.705 | 1.39 | -1.25 | 0.628 | 2.13 | 1.09 | 0.17 | 0.412 | 1.44 | 1.98 | 1.55 |
| COC(=O)[C@@]1(Cc2ccc(F)cc2)[C@H]2c3cc(C(=O)N(C)C)n(CC4CC4)c3C[C@H]2CN1C(=O)c1ccccc1 | -0.0199 | 2.38 | 1.41 | -1.59 (inactive) | 1.4 | 1.31 | 0.463 | 1.18 | -0.637 | 0.14 | 1.45 | -1.14 | 0.0265 | 2.21 | 1.39 | 1.05 | 1.38 | 0.816 | 0.156 | 1.69 |
| COc1ccc(CCN2C(=O)[C@@]3(Cc4ccccc42)c2ccccc2C(=O)N(Cc2ccccc2C(F)(F)F)[C@H]3c2ccc(CO)cc2)cc1 | 0.516 | -0.19 | -0.537 | -0.856 (inactive) | 0.167 | 0.441 | 0.0283 | 0.425 | 0.622 | 0.717 | 0.291 | -0.961 | 0.0259 | 0.238 | -0.839 | -0.158 | 0.0796 | -0.258 | 0.0645 | 0.88 |

Source: PubChem BioAssay
